The supplement of paper PMC12632987

T1: USP38, Q8NB14
T1 chain: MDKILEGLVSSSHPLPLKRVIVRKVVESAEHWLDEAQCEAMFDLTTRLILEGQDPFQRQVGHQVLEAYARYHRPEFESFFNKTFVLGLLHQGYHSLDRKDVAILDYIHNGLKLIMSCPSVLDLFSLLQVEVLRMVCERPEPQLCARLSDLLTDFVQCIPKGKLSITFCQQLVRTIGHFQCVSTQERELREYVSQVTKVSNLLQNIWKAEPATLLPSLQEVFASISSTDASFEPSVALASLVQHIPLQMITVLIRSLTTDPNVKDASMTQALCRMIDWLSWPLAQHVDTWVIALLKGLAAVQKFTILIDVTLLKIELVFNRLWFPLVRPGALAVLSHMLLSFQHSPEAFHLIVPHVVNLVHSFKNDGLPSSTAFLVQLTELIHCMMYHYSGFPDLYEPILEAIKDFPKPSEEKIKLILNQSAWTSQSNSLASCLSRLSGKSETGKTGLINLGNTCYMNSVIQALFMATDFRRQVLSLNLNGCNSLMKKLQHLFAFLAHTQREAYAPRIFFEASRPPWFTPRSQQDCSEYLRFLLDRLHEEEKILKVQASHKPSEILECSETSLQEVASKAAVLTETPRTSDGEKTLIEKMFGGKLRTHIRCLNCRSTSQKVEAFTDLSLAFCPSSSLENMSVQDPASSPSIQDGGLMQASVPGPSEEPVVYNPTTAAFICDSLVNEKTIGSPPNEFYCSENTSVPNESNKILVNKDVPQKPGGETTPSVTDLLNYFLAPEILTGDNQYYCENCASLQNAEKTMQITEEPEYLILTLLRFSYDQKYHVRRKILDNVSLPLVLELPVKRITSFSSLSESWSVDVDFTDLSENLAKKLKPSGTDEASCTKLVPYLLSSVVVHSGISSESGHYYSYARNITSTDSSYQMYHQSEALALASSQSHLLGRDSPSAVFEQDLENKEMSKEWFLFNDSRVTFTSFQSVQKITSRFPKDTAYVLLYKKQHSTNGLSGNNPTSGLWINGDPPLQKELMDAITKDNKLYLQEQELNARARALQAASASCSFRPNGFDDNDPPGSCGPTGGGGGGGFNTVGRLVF

B1: usp_38_diff_out_18_14_287 (protein)
chain: SEEEAEALKSALEILRGDVDAYTERVIRLLEQAAGDPERVRRIHERARRNLAGVRAYAEEVLKRAEEAGDEETKKAAEELLRRVAEAEARIAARYAEVTA
B2: usp_38_diff_out_18_14_284 (protein)
chain: SAELAAAEKAALEILKTDVKKDTERVIRLLKKAKDDPERVKRIYERAKRNLEGVETYAKEVLERAKKAGDKETKAAAEELLKEIEEAKKKIEEAYKEVMA
B3: usp_38_diff_out_18_14_288 (protein)
chain: SEELSEAEISALKLLREDVERDTERTIRLLERARDDPERVRRIVERRERNLAGVRAYAEEVKKEAEERGDEETVKAAEELLRAIEEARARVAAARERVLA
B4: usp_38_diff_out_18_14_303 (protein)
chain: GEELAKAELENLKQLKADVKAYTERVIRLLEAARDDPERVKRIYERAQRDLAGVETYAKEVKKEAEKRGDKELVKAAEELLKEVAAARERVEAAYRAVMA
B5: usp_38_diff_out_18_14_283 (protein)
chain: SEELSKALKSNLESLKEDVKKDTERVLRLLEKRKDDPEQVKRIKERAERNLEGVITYAEEVLKEAEKEGDEEVKKAAKELIEEAKKAREKIEEKVKEVLA
B6: usp_38_diff_out_18_14_299 (protein)
chain: SAELAEAKAANLKLLKTDVKEDTERVIKLLKKNKNDPERVKRIYDRAKRNLAGVRTYAEEVLEEAKAAGDAATAAAAQELLKTIDEEEKKIEEEYKKVMA
B7: usp_38_diff_out_18_14_293 (protein)
chain: DAELSAAERSALATLRTDVAADTARTIALLKRVKDDPERVDRVVERARRNLAGVRAFAEEVLREAEERGDEETVAAARELLAAIDAAEAAVAAAAAAVRA
B8: usp_38_diff_out_18_14_282 (protein)
chain: MEELSEALKSNLESLKKDVEEDTKRVIELLEKNKDDPERVKRIYERAERNLEGVLTYAEEVLELAEKLGDEEVKKAAEELKKEAEKAREEIKKKVEKVLA
B9: usp_38_diff_out_18_14_275 (protein)
chain: SSELSEALQSNLESLKKDVKEDTERVLRLLEKRKDDPEQVKRIEERARRNLEGVIKFAEEVLKLAKELGDKETQKAAEELIKLAKEARKRVEEKVKEVLA
B10: usp_38_diff_out_18_14_281 (protein)
chain: SEELSKALLSNLESLKKDVEEDTERVLRLLEKNKDDPERVKRIVERAERDLAGVIEYAKEVLELAKKNGDEETLKAAKELIKKAEEARKRIEEKAKKVLA
B11: usp_38_diff_out_18_14_309 (protein)
chain: SAELAEAKKKNLEQLTTDVKEDTERVIRLLRKRRDDPEAVKRLYERAQRNLAGVRKYAEEVKKEAEKAGDKETVAAAEKLLKEVAEAEKRIEEEYARVMA
B12: usp_38_diff_out_18_14_301 (protein)
chain: SEELAEALRSNLELLKEDVKEDTERVIRLLKKNKNDPERVKDIYERAKRNLAGVREYAEEVLEEAEEAGDEETAEAARELLETIEEERKKIEEEYKKVMA
B13: usp_38_diff_out_18_14_291 (protein)
chain: SEELSEAEKSALELLKEEVKKDTERTIKLLEKVKDDPERVERIVERANRNLEGVRAYAEAVKKEAEARGDEETVKAAEELLKTIEEARERIEKAYKEVKA
B14: usp_38_diff_out_18_14_295 (protein)
chain: SEELSKAEISVLETLTKEVEADTDRTIALLEKVADDPERVKRIVERANRNLAGVRAYAEEVKERAEERGDEETVKKAEELLKKIDEAEARIAAAEAAVRA
B15: usp_38_diff_out_18_14_306 (protein)
chain: SEELAEAERSNLESLKKDVKEYTERVIKLLEKAKDDPERVKRIYERAKRNLAGVEEYAKEVLKRAKEAGDEETVKAAEELLKTIEEARKKVEEAYEKVMK
B16: usp_38_diff_out_18_14_304 (protein)
chain: SEELAAALKSNLESLTKEVKEDTERVIKLLKKRKDDPEEVKRIYERAERNLAGVEAYAKEVKAEAEKAGDAETVAAAEALLKEVKEAREKVKKAYEEVMA
B17: usp_38_diff_out_18_14_300 (protein)
chain: SAELAEALKSNLEILKEDVKRYTERVIRLLRKNKDDPERVKRIYERAKRDLEGVRKFAEEVLKLAKEEGDEETAKAAEELLKTIEEEEKRIEEEYKRVMA
B18: usp_38_diff_out_18_14_302 (protein)
chain: AAELAAAKKSNLESLKKDVEEDTKRVIELLEKAKDDPERVKRIYENAKRNLAGVRKYAEEVKKEAEEAGDKETVAAAEELLKTIEEAEKKVEEAYKKVMA
B19: usp_38_diff_out_18_14_290 (protein)
chain: SEELSKAEISALELLKKEVKENTERTIKLLEKVKDDPELVKRVMERAERNLAGVRAYAEDVKERAKERGDEETVKAAEELLKEIEEARKKLKEEYKKVMA
B20: usp_38_diff_out_18_14_279 (protein)
chain: SEELNEALLSNLESLKEDVERDTERVLRLLEANRDDPERVKRIVERAERNLAGVIEFAKEVLKEAEKAGNEELLKAAKELIKRAKEALERIRRKAEEVLA
B21: usp_38_diff_out_18_14_286 (protein)
chain: SAELAAAEKSALEILKKDVKEDTKRVIRLLEKAKDDPELVERIYERAKRDLAGVRAYAEEVLKRAEEAGDEETKAAAKELLKEIDKAKKEIDAAYKKVMA
B22: usp_38_diff_out_18_14_294 (protein)
chain: SSELSEAEVSALELLKKEVREDTERTIRLLEKVKDDPERVKRIVERRQRNLAGVRAYAEEVRRRAEELGDEETVAAANELLAEIDKAEKEVEEAVKRVEA
B23: usp_38_diff_out_18_14_276 (protein)
chain: SSELSEALKSNLESLKKDVKEDTERVLRLLDKRKDDPEQVKRIVERAERDLAGVREYAKEVLREAEERGDEETKKAAEELLKEADAALAKVKAKAKEVLA
B24: usp_38_diff_out_18_14_277 (protein)
chain: SEELKEALKSNLESLKKDVEEDTKRVIELLDKRKDDPEEVKRIYERAKRNLAGVKEYAKEVLEEAEKAGDEETKKAAEELIKKAEEAEKKIEEKVKEVLA
B25: usp_38_diff_out_18_14_280 (protein)
chain: SEELSEALLSNLKSLKKDVEEYTKRVLRLLEKNKDDPERVKRIKERAERNLAGVKKYAEEVLKEAEEEGDEETLKAAKELKETAEKALAEIEKKVKEVLA
B26: usp_38_diff_out_18_14_296 (protein)
chain: SSELSEAERSVLELLKEEVKKDTERTIKLLEKVKDDPERVKRIVERAERNLAGVRAFAEEVKERAEKEGDEETVKAAEELLAEIDAARERIAAAREKVLA
B27: usp_38_diff_out_18_14_308 (protein)
chain: AEELAAAKKSNLESLKEEVKKYTERVIELLKKAKDDPERVKRIYERAQRDLEGVRTYAEEVLKEAEAAGDEETKAAAKELLKEIDEAKKKVEKAYKEVMA
B28: usp_38_diff_out_18_14_297 (protein)
chain: SEELSEAEISNLELLKKEVEEDTERTIELLEKVKDDPERVKRIVERALRNLAGVEAYAKDVKERAEKEGNEKTVAAANELLATIEEARKRIEEKYKKVME
B29: usp_38_diff_out_18_14_289 (protein)
chain: AEELSAAERAALELLLEEVRRDTERTIRLLRRVRDDPERVERIVERAERNLAGVRAYAEDVRARARAAGDEETVAAADRLLAEVEAARARIEEERRRVLA
B30: usp_38_diff_out_18_14_292 (protein)
chain: SEELSEAEKSVLETLKKDVREDTERTIRLLEKVKDDPERVKRVVERARRNLAGVRAYAEEVKERAEKRGDEETVKAAEELLKEVEKAEERIEKAEEEVLK
B31: usp_38_diff_out_18_14_285 (protein)
chain: SAELAAAEKSALEILKKDVKEFTKRVIRLLKKSKDDPERVKRIYDRAKRDLAGVEKYAQEVLKRAEKAGDKETKAAAKELLKEIEKAKEEIEKEYKEVMA
B32: usp_38_diff_out_18_14_307 (protein)
chain: GEELAAAQLSNLNSLKTDVEKDTERVIKLLKKAKDDPERVKRIYERAKRNLAGVRTYATEVKEEAEKAGNAELVAAANDLLATIDDAEKKIEEEYKKVMA

Biological target: T1, USP38, Q8NB14
Test: median log2 fold change of GCK-ALFA target abundance (FLAG IP / Myc IP barcode read proportion) (log2 ratio); each designed protein is fused to an ALFA-tag nanobody in HEK293 cells to bring the named protein to FLAG-tagged glucokinase (GCK); Myc marks an untargeted standard; higher = target protein stabilised (more abundant)
Details: target protein: 3xFLAG-MCP-GCK-ALFA reporter; HEK293 landing pad (RPLP)
Outline: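 The readout is target abundance, the per-binder median log2 ratio of FLAG to Myc barcode read proportions. It came from HEK293 landing-pad cells carrying a recombined ALFA-nanobody-fused binder library, induced with 2 μg mL^−1 doxycycline and transfected with a plasmid for a FLAG-tagged target and a Myc-tagged standard. After 48 h, lysates were immunoprecipitated with anti-FLAG and anti-Myc, and circular RNA barcodes were reverse transcribed, amplified and sequenced. Each barcode needed a proportion of at least 10^−7 in both replicates and each binder at least 3 barcodes per replicate, a pseudocount of 10^−6 was added, and the replicates were pooled.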

Compared with B1, B2 is higher in “median log2 fold change” value: -0.622 for the first, 0.0553 for the second.

B3 and B4 are within 0.2 log units of each other in “median log2 fold change” value: -0.282 for the first, -0.327 for the second.

First: B5
Second: B6
The “median log2 fold change” value of the first is higher: -0.104 for the first, -0.444 for the second.

Going from B7 to B8, the “median log2 fold change” value rises from -0.59 to 0.237.

Going from B9 to B10, the “median log2 fold change” value rises from -0.129 to 0.189.

B11 and B12 are within 0.2 log units of each other in “median log2 fold change” value: -0.138 for the first, -0.149 for the second.

B13 and B14 are within 0.2 log units of each other in “median log2 fold change” value: -0.0115 for the first, 0.017 for the second.

Compared with B15, B16 is higher in “median log2 fold change” value: -0.549 for the first, 0.296 for the second.

Compared with B17, B18 is higher in “median log2 fold change” value: -0.852 for the first, 0.326 for the second.

B19 and B20 are within 0.2 log units of each other in “median log2 fold change” value: 0.00299 for the first, -0.00242 for the second.

B21 and B22 are within 0.2 log units of each other in “median log2 fold change” value: 0.128 for the first, 0.136 for the second.

B23 and B24 are within 0.2 log units of each other in “median log2 fold change” value: 0.242 for the first, 0.312 for the second.

First: B25
Second: B26
The “median log2 fold change” value of the first is lower: -0.87 for the first, -0.447 for the second.

First: B27
Second: B28
The “median log2 fold change” value of the first is lower: -0.392 for the first, 0.335 for the second.

B29 and B30 are within 0.2 log units of each other in “median log2 fold change” value: -0.0195 for the first, 0.0826 for the second.

First: B31
Second: B32
The “median log2 fold change” value of the first is lower: -0.615 for the first, -0.0463 for the second.
